PubChem BioAssay AID1851 (National Center for Advancing Translational Sciences (NCATS), 2009)
The whole screen tested about 16,000 compounds, of which about 4,000 (25%) were called active. Roughly 26% stayed inconclusive and do not appear here. Not all results are given here. Unmarked numbers belong to inactive results. Calls follow the shape of the dose curve; as a rule, active = well fitted curve in the direction sought with a large enough effect; inconclusive = small, poorly fitted or top-dose-only effect, or effect the other way; inactive = no such curve, though single readings can be large or run the other way.

target: Cytochrome P450 2C9 (Homo sapiens) (UniProt P11712); assay: Cytochrome panel assay with activity outcomes; conditions: recombinant CYP, pro-luciferin dealkylation, luminescence, p450-cyp2c9; series mostly up to 57.1 µM; activity, negative = inhibition: at the top concentration
% is scaled to controls: 0 for no effect and ±100 for the full control effect.

Chain of Cytochrome P450 2C9 (Homo sapiens) (P11712 whole entry, looked up): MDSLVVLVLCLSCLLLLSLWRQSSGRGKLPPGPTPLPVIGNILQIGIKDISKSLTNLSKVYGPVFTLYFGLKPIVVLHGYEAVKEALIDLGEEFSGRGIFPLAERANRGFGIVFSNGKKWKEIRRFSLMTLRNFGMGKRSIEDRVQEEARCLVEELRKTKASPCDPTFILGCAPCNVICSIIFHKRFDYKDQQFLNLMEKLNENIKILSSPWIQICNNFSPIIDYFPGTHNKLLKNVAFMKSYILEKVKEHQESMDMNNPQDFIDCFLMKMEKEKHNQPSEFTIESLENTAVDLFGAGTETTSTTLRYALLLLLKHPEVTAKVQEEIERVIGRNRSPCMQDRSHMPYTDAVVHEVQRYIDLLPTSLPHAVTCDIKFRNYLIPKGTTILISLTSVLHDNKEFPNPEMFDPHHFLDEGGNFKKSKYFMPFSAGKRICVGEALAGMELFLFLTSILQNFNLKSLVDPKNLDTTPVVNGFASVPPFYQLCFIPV

SMILES	AC50	activity, negative = inhibition
CCOC(=O)n1c(=O)n(Cc2ccccc2Cl)c2ccccc21	8.91 µM (active)	
CCCN1C(=O)C(NC(C)=O)c2cc(OC)ccc21 (stereo unspecified)		-24%
COC(=O)C1(C)C=C2C(=C(c3ccccc3)C(=O)C2C)CN1 (stereo unspecified)	10 µM (active)	
O=C(NNc1cccc(Cl)n1)Nc1ccccc1Cl		2.18%
CCC(C)NC(=O)Cn1cnc2sc(C)cc2c1=O (stereo unspecified)		-1.84%
OCCn1cnc2c(SCc3ccccc3)ncnc21		12.5% [at 11.4 µM]
COc1cccc(CC(C(=O)Nc2cc(C)ccc2C)c2nn[nH]n2)c1OC (stereo unspecified)		-15.9%
FC(F)(F)c1cc(-c2ccco2)nc(NCc2cccs2)n1	3.55 µM (active)	
CCOC(=O)CC(=O)CSc1nnc2c(n1)[nH]c1ccccc12	8.91 µM (active)	
COc1cnc(SCc2ccc(Cl)cc2)nc1Cl	22.4 µM (active)	
CCCc1c(OCCCOc2ccc(OCC(=O)O)cc2)ccc(CC=O)c1O		1.35%
O=C(Cn1cnc2ccccc2c1=O)NCCC(=O)Nc1ccc2c(c1)OCCO2	6.31 µM (active)	
CCNc1ncc2nc(-c3cccc(C#N)c3)c(=O)n(C)c2n1		0.958%
COC(=O)c1cccc(NC(=O)CCCOc2ccccc2)c1	3.16 µM (active)	
COc1ccc(CCNC(=O)C2CCN(S(=O)(=O)c3cccc4nsnc34)CC2)cc1OC		-28.5%
O=C(c1cc(C(F)(F)F)cc(C(F)(F)F)c1)N1CCC2(CC1)CN(c1ccccc1)C2		-7.28%
Cc1cc(NC(=O)c2nn(C)c(C)c2[N+](=O)[O-])no1		-8.43%
NC(Cc1ccccc1)=NCC(=O)O		-1.5% [at 11.4 µM]
O=C(O)CN(CCOCCOCCN(CC(=O)O)CC(=O)O)CC(=O)O		6.97%
COc1cc(/C=C/C(=O)Nc2ccccc2C(F)(F)F)cc(OC)c1OC		-26.9%
COc1ccc(O)c(/C=N/NC(=O)c2ccc(OCc3cccc(Br)c3)cc2)c1		-22.4%
CC1CCN(c2ccc(S(=O)(=O)Nc3cc(C(=O)O)cc(C(=O)O)c3)cc2[N+](=O)[O-])CC1	14.1 µM (active)	
CC(C)(C)C(=O)NC(Nc1cccc2cccnc12)C(Cl)(Cl)Cl (stereo unspecified)	1.26 µM (active)	
COc1ccc2nc(NC(=O)C3CCN(S(=O)(=O)c4cccc5nsnc45)CC3)sc2c1		-16.2%
CC1=C(C(=O)OCc2ccccc2)C(c2ccc([N+](=O)[O-])cc2)NC(=O)N1CCCCCC(=O)O (stereo unspecified)	15.8 µM (active)	
Fc1ccc(-c2cnc(-c3cccs3)o2)cc1	12.6 µM (active)	
